Data reported in publication PMC12040169 (PLOS Biology, 2025).

tested on: T1, C. trachomatis L2/434/Bu expressing GFP (CTL2-GFP); set-up: species or system HeLa; C. trachomatis total inclusion area by high-content imaging, normalised to DMSO; conditions: total inclusion area; 28.5 h, 10 µM; inhibitor
T1 construct: L2/434/Bu GFP intracellular growth in HeLa cells
Source text: We screened a library of 36,785 small molecules displaying drug-like properties and covering a wide chemical space (Fig 1A and S2A Data). In this process, we also complemented the assay described above with an imaging-based readout (Fig 1B). After measurements of bulk GFP and resorufin fluorescence, cells were fixed, stained with the DNA dye Hoechst, and imaged at a high-content imaging platform to detect chlamydial inclusions (GFP) and host cell nuclei (Hoechst). The total area and number of inclusions in individual wells and the number of nuclei then served as additional proxies for chlamydial growth and host cell viability. […] MICs were calculated as described above.

In order of rising “% of control remaining” value:
1. O=C(c1cccc(S(=O)(=O)F)c1)N1CCCCC1 [CBK074224]  0.8769
2. S=P(Oc1ccccc1)(Oc1ccccc1)Oc1ccccc1 [CBK260987]  0.9936
3. CCOC(=O)CC(C)(O)P(=O)(OC)OC (stereo not drawn) [CBK261287]  1.025
